Compounds with a hit are over-represented: about 0.21% of the library has one in this group of screens.
Furin inhibitor: inhibitors of human furin. inhibition, % at 20 µM or 30 µM. purified furin, fluorogenic substrate cleavage. actives 0.061% (n = 220,000); in the data active = inhibition above about 25%
Bim-Bcl-W: disrupts Bim peptide binding to human Bcl-W | Q92843 | bead-based flow cytometry | inhibition, % at 10 µM | actives 0.02% (n = 190,000) | AID 952;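 also: 0% = bound tracer without compound and 100% = peptide blocker; higher means less fluorescent Bim peptide bound to Bcl-W beads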
Target sequence (Q92843 whole entry, looked up): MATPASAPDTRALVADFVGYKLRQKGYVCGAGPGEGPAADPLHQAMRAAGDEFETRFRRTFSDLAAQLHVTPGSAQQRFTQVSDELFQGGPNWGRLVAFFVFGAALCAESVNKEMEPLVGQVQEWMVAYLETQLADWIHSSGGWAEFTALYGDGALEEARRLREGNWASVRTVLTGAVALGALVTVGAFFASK
Bim-Bfl-1: inhibitors of Bim-Bfl-1 interaction, human; Q16548; Bead-based flow cytometry, Bim-Bfl-1 binding inhibition; inhibition, % at 10 µM; actives 0.12% (n = 190,000);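 also: 0% = wells without compound plus tracer and 100% = blocker peptide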
Target sequence (Q16548 whole entry, looked up): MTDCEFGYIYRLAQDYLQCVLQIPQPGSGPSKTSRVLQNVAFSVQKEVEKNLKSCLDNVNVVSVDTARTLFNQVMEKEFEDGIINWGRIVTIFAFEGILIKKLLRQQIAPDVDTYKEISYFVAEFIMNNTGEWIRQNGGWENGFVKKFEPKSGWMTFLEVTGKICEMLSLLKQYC
Bim-Bcl-XL: human Bim-Bcl-XL interaction inhibition; Q07817; Bim peptide-Bcl-XL binding, bead flow cytometry, fluorescence; inhibition, % at 10 µM; actives 0.04% (n = 190,000)
Bim-Bcl-2: human Bim-Bcl-2 interaction inhibition; P10415; actives 0.06% (n = 190,000); Bead-based flow cytometry, Bim peptide-Bcl-2 binding; inhibition, % at 10 µM; AID 950; in the data active = inhibition above about 40%;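 also: 0% = no compound wells with probe peptide and 100% = reference peptide inhibitor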
Bim-Bcl-B: inhibitors of Bim-Bcl-B interaction, human; bead-based flow cytometry, Bim peptide-Bcl-B binding; inhibition, % at 10 µM; AID 951; actives 0.073% (n = 190,000);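 also: 0% = tracer peptide without compound and 100% = reference inhibitor peptide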
Target sequence (Q9HD36 whole entry, looked up): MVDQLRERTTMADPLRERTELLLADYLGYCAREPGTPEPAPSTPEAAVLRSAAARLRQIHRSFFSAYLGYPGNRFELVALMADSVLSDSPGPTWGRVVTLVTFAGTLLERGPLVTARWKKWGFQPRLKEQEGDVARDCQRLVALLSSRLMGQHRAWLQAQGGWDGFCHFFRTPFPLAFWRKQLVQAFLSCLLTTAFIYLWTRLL
The depositor's hits bear a star; nt = not tested or not shown. Rule as the data show it, unless noted: active = inhibition above about 40%.

SMILES	Furin inhibitor	Bim-Bcl-W	Bim-Bfl-1	Bim-Bcl-XL	Bim-Bcl-2	Bim-Bcl-B
COc1ccc(-c2ccc(/C=C(\NC(=O)c3ccccc3)C(=O)N3CCOCC3)o2)cc1	-2.7	1.0	-9.0	-3.0	-6.0	-3.0
Cc1ccc(C)n1-c1ccc(N2CCOCC2)cc1	-11.6	3.0	6.0	2.0	7.0	40.0*
Cc1sc(NC(=O)c2ccccc2)c(C(c2ccccn2)N2CCN(CCO)CC2)c1C (centres undefined)	13.2	-4.0	-10.0	-9.0	-4.0	-8.0
CCOc1ccc(/C=C/C(=O)c2cc(Br)ccc(=O)c2O)cc1	-9.6	21.0	42.0*	21.0	28.0	-13.0
Cc1ccc(SCCCCN2C(=O)NC(C)(C)C2=O)cc1	32.8*	-3.0	-9.0	-3.0	-10.0	-7.0
Cc1ccc(S(=O)(=O)N2CCCC(C(=O)Nc3ccc(C(=O)O)cc3)C2)cc1Cl (centres undefined)	-16.9	-1.0	-3.0	1.0	-2.0	-2.0
CCC(Sc1ncccc1C(=O)O)C(=O)N1CCOCC1 (centres undefined)	-30.1	0.0	-3.0	0.0	-1.0	-1.0
Clc1cccc(-c2nn3c(Cn4cnc5ccccc54)nnc3s2)c1	33.8*	3.0	20.0	-6.0	-5.0	-26.0
Cc1ccc(N=C2NC(=O)/C(=C/C=C/c3ccco3)S2)cc1	-9.3	15.0	52.0*	4.0	20.0	0.0
COc1ccc(Br)cc1CNC(=O)CCc1nc(-c2ccc(C)cc2)no1	25.8*	1.0	-11.0	-1.0	-7.0	-5.0
O=c1[nH][nH]cc1C=NCc1cccc(C(F)(F)F)c1	-16.9	0.0	-4.0	0.0	0.0	-3.0
COc1ccc(/C=N/NC(=O)c2ccncc2)c(C(=O)O)c1OC	-1.0	nt	nt	nt	nt	nt
CC(=O)Nc1cc(O)cc(O)c1	-11.8	nt	nt	nt	nt	nt
Cc1[nH]c2ccccc2c1C(=O)COC(=O)c1c(-c2ccccc2Cl)noc1C	-13.5	-2.0	0.0	-8.0	-3.0	-2.0
COc1ccc(NC(=O)NC(C)C2CC3CCC2C3)cc1 (centres undefined)	-20.8	-2.0	-2.0	-3.0	1.0	3.0
CCOC(=O)c1ccc(NC(=O)CSCc2ccco2)cc1	-16.3	-2.0	-8.0	-4.0	-9.0	-12.0
CC(CCc1ccccc1)NC(=O)C1CCN(S(=O)(=O)N2CCCCC2)CC1 (centres undefined)	-12.5	25.0	38.0	41.0*	28.0	25.0
CCn1c(-c2nn(-c3ccc(C)cc3)ccc2=O)n[nH]c1=S	-17.0	-1.0	-4.0	-3.0	0.0	-5.0
Cc1ccc(C)c(Oc2ncnc(N)c2[N+](=O)[O-])c1	-3.6	29.0	43.0*	46.0*	31.0	24.0
CC1C=CCC2C(=O)N(c3ccccc3OC(=O)c3cccs3)C(=O)C12 (centres undefined)	-21.8	-1.0	-9.0	-3.0	-6.0	-3.0
O=C(Cn1nnc2ccccc21)NNC(=S)NC1CCCCC1	-22.7	0.0	-9.0	-1.0	-2.0	-12.0
CC(C)N(Cc1cn[nH]c1-c1ccc(-c2ccccc2)cc1)Cc1nccn1C	-9.9	-2.0	-5.0	0.0	-1.0	-3.0
O=C1N=C(N2CCOCC2)S/C1=C/c1ccc(-c2ccc(F)cc2)o1	-4.9	2.0	7.0	0.0	3.0	-2.0
CCCn1c(C)cc(-c2csc(N)n2)c1C	-3.3	25.0	30.0	15.0	27.0	46.0*
CCN(CC)c1ccc(NC(=O)COc2ccc(C#N)cc2)cc1S(=O)(=O)Nc1ccc(OC)cc1	-28.3	-4.0	5.0	-4.0	-1.0	-18.0
SMILES	Furin inhibitor	Bim-Bcl-W	Bim-Bfl-1	Bim-Bcl-XL	Bim-Bcl-2	Bim-Bcl-B
CCOC(=O)c1c2c3c(cccc3[nH]c1=O)C(=O)c1ccccc1-2	-20.4	16.0	5.0	23.0	10.0	4.0
CCOC(=O)c1ccc(NC(=O)CSCCC(=O)O)cc1	-24.6	62.0*	50.0*	61.0*	90.0*	84.0*
O=S1(=O)N=C(N(CCO)/N=C/c2ccncc2)c2ccccc21	-7.3	30.0	7.0	40.0*	12.0	23.0
CCn1c(SCC(=O)Nc2cc(F)ccc2C)nnc1-c1ccccc1O	32.2*	-1.0	0.0	0.0	0.0	2.0
CCc1cccc(CC)c1NC(=S)N1CCn2cccc2C1c1cccnc1 (centres undefined)	-13.7	20.0	25.0	27.0	21.0	49.0*
COC(=O)COc1ccc(S(=O)(=O)NCC2CCCO2)cc1Cl (centres undefined)	31.4*	0.0	-11.0	-4.0	-10.0	-7.0
Cc1nc(CCNS(=O)(=O)c2cccnc2)cs1	-3.8	nt	nt	nt	nt	nt
CC1(C)SC(=S)N(NC(=O)Nc2ccccc2)C1N(O)C(=O)Nc1cccc2ccccc12 (centres undefined)	-2.8	37.0	48.0*	45.0*	38.0	32.0
CC(C)c1ccc(S(=O)(=O)/N=C2/C=CC(=O)c3ccccc32)cc1	1.6	9.0	42.0*	1.0	6.0	-16.0
Cc1oc(-c2ccc3c(c2)OCCO3)cc1C(=O)NC(Cc1ccccc1)C(=O)O (centres undefined)	-19.6	0.0	-8.0	-2.0	-1.0	-3.0
CC(C)c1ccc(C2CC(c3ccc(Br)cc3)=NN2C(N)=S)cc1 (centres undefined)	-11.7	-3.0	-2.0	-3.0	-1.0	66.0*
CN(C)S(=O)(=O)c1cccc(-c2nnc3n2CCCCC3)c1	-29.6	nt	nt	nt	nt	nt
Cc1ccc(-c2ccc(/C=C3\SC(N4CCOCC4)=NC3=O)o2)cc1	-22.0	17.0	41.0*	11.0	17.0	2.0
CCOC(=O)c1cc2c(=O)n3cccc(C)c3nc2n(Cc2ccco2)c1=NC(=O)c1cccnc1	-20.5	20.0	40.0*	9.0	14.0	12.0
CCCCCNC(=O)C(=O)C1C(=O)Nc2ccccc21 (centres undefined)	-26.3	nt	nt	nt	nt	nt
Cc1nc(=S)c2ccccc2[nH]1	-13.8	11.0	68.0*	15.0	87.0*	85.0*
C/C(=N\NC(=O)Cc1cccn1C)c1ccc2ccccc2c1	0.5	19.0	15.0	29.0	50.0*	46.0*
O=C1CCCc2oc3c(c21)CCCC3	-14.9	2.0	-4.0	3.0	-1.0	-1.0
CN(C)CCCN(C(=O)c1ccco1)c1nc2ccc(Cl)cc2s1	-10.8	0.0	-5.0	1.0	-1.0	-3.0
Cn1c(CCNC(=O)C2CCCCC2)nc2cc(NC(=O)c3cccs3)ccc21	-21.6	8.0	59.0*	15.0	91.0*	86.0*
CCn1c(SCC(=O)Nc2ccccc2C)nnc1-c1ccccc1O	-12.3	-2.0	-17.0	-5.0	-11.0	-9.0
CNC(=O)C1CC(=O)N(CCc2ccc(OC)cc2)C(=Nc2ccc(OC)cc2)S1 (centres undefined)	26.6*	-2.0	-1.0	-4.0	-26.0	0.0
Cc1ccc(C(=O)N(CCCN(C)C)c2nc3ccc(Cl)cc3s2)cc1C	-8.5	4.0	57.0*	8.0	82.0*	79.0*
CN(CCCOc1ccccc1Br)Cc1ccccc1	-15.7	98.0*	99.0*	102.0*	91.0*	108.0*
O=C1NC(=S)S/C1=C/c1ccc(N2CCOCC2)o1	-20.1	36.0	53.0*	18.0	34.0	11.0

High-throughput results (PubChem BioAssay)
